Results filed as inconclusive are left out. The source made the active and inactive calls. Calls follow the shape of the dose curve; as a rule, active = well fitted inhibition curve with a large enough effect; inconclusive = small, poorly fitted or top-dose-only effect, or effect the other way; inactive = no such curve, though single readings can be large or run the other way.
experiment: Concentration response confirmation VP16 counterscreen for inhibitors of ROR gamma transcriptional activity; conditions: Drosophila S2 Gal4-VP16 UAS-luciferase, luminescence, 20 h; series mostly up to 46.1 µM; also: nearly all actives have a fitted effect of over 70% in size
Source text: NIH Molecular Libraries Probe Production Network [MLPCN] NIH Chemical Genomics Center [NCGC] MLPCN Grant: R03 DA026211-01 Assay Provider: Dan Littman, New York University Assay Overview: The retinoic acid-related orphan receptor (ROR) gamma is a transcription factor that has a central role in the differentiation of Th17 cells, a subset of T helper cells that secrete the inflammatory cytokines IL-17, IL-17F, and IL-22. Th17 cells have been implicated in graft versus host disease, autoimmune disease and asthma. ROR gamma is induced in naive T helper cells in the presence of TGF-beta combined with IL-6, IL-21, or IL-23, and thereafter directs the expression of the Th17 lineage cytokines. To identify nonspecific inhibitors, a Drosophila Schneider cell line was stably transfected with two vectors: a gene expressing a fusion of the Gal4 DNA binding domain and the transactivation domain of the viral transcription factor VP16, under the control of the metallothionine promoter and a Photinus luciferase reporter regulated by the Gal4 binding site enhancer, UAS. […] Small molecule inhibitors that inhibit components common to the RORgt and VP16 assays, such as the Gal4 DNA binding domain or the UAS luciferase reporter, will be active in both assays and thus scored as nonspecific.
Assay Protocol Summary: For screening, 600 cells in 4 uL/well were dispensed into white solid 1536-well plates (Grenier) using a solenoid-based dispenser. Following transfer of 23 nL compound or DMSO vehicle by a pin tool, the plates were incubated 1 hr at ambient temperature, and 1 uL/well copper sulfate (700 uM final concentration) was added. The plates were centrifuged 15 s at 1000 RPM and incubated 20 hr at ambient temperature. After addition of 1.5 uL Photinus luciferase detection reagent, the plates were incubated 10 min at ambient temperature and then read by an ViewLux (Perkin Elmer) to detect luminescence.
Potency is read from the fitted curve at half-maximal effect.

SMILES	Potency
N=C1S/C(=C\c2ccco2)C(=O)N1c1nccs1	0.396 µM (active)
COc1ccc(-c2nc(CS(=O)(=O)CC(=O)NCCc3ccc(C)cc3)c(C)o2)cc1	inactive
Cc1nc2c(-c3ccccc3)cnn2c(N)c1-c1ccccc1	11.2 µM (active)
Cc1ccc(C)c(-n2[nH]c3c4c(ccc3c2=O)C(=O)c2ccccc2C4=O)c1	inactive
CCN(CC(=O)NCCc1ccc(Cl)cc1)Cc1nc2ccccc2c(=O)[nH]1	25 µM (active)
Cc1ccc(S(=O)(=O)NCc2ccncc2)cc1	12.5 µM (active)
CCOc1ncccc1C(=O)OCC(=O)Nc1ccc(-c2nc3ccc(C)cc3s2)cc1	3.53 µM (active)
O=C(Cn1c(=O)oc2ccc(Cl)cc21)Nc1ccon1	inactive
CCOC(=O)Cn1c(CN2CCc3ccccc3C2)nc2c1c(=O)n(C)c(=O)n2C	3.15 µM (active)
CC(C)(C)S(=O)(=O)c1cnc2c(-c3ccc(Cl)cc3)cnn2c1N	6.28 µM (active)
CCOc1ccc(C(=O)Nc2nc3ccccc3[nH]2)cc1OCC	12.5 µM (active)
COC1CCCCC1Nc1cc(C)ccc1C (stereo not given)	inactive
CCN1CCCc2cc(CN(CCN3CCOCC3)C(=S)Nc3ccccc3C)ccc21	15.8 µM (active)
COC(=O)c1ccc(Oc2cc(C)nc(-n3nc(C)cc3C)n2)cc1	7.91 µM (active)
O=c1c2cc(Br)ccc2[nH]c(=S)n1Cc1cccnc1	11.2 µM (active)
Cc1cc(NC(=S)NC(=O)/C=C/c2ccc(S(=O)(=O)N3CCOCC3)cc2)ccc1Br	11.2 µM (active)
Cc1ccc(-c2n[nH]c(=S)n2/N=C/C=C\c2ccccc2[N+](=O)[O-])cc1	inactive
COC1CCN(C(=O)c2cc(COc3ccc(-n4cncn4)cc3)on2)CC1	inactive
COc1cc(C(=O)NC2CC(C)(C)Cc3c2cnn3-c2ccccc2)cc(OC)c1OC (stereo not given)	inactive
Cc1cc(C)c2[nH]c(C(=O)Nc3ccc4c(c3)OCO4)cc2c1	inactive

SMILES	Potency
COc1ccc(/C=C/C(=O)NC(=S)NCC2CCCO2)cc1 (stereo not given)	14.1 µM (active)
O=C(CSc1ccccc1C(=O)N1CCCCC1)NCC1CCCCC1	inactive
Oc1ccccc1-c1cc(-c2ccc3c(c2)OCCO3)n[nH]1	19.9 µM (active)
CN(C)S(=O)(=O)c1ccc(NC(=O)/C=C/c2ccccc2Cl)cc1	inactive
Oc1ccc(COCc2ccccc2)c2cccnc12	2.5 µM (active)
CCOc1ccc2nc(NC(=O)c3cnccn3)sc2c1	9.96 µM (active)
Cc1cc(NC(=O)CN2CCOCC2)n(-c2nc3ccccc3s2)n1	12.5 µM (active)
C=CCn1c(SCC(=O)c2ccc(OC)cc2)nnc1-c1cc2cccc(OC)c2o1	inactive
Cn1c(=O)c2c(nc(NCc3ccco3)n2Cc2ccccc2Cl)n(C)c1=O	3.97 µM (active)
Cc1ccc2nc(-c3ccc(NC(=O)COC(=O)c4ccc(=O)[nH]c4)cc3)sc2c1	12.5 µM (active)
O=C(c1cc(-c2ccc(Cl)cc2)n[nH]1)N1CCc2ccccc2C1	inactive
Cc1ccc(C)c(/C=N/n2cc(-c3ccccc3)[nH]c2=S)c1	9.96 µM (active)
COc1ccc(-c2cc(C(F)(F)F)nc(S(=O)(=O)CCCC(=O)Nc3cccnc3Cl)n2)cc1OC	9.96 µM (active)
COc1ccc(Cl)c(Cn2c(NCc3ccco3)nc3c2c(=O)n(C)c(=O)n3C)c1	1.99 µM (active)
COc1ccc(C(=O)Nc2nc3cc4c(cc3s2)OCCO4)c(OC)c1	0.223 µM (active)
CC(C)(C)c1cc(C(=O)N2CCc3ccccc32)ccn1	inactive
CCN1CCN(CCC(=O)Nc2ccccc2)CC1	inactive
Cc1cccc(NC(=O)c2cc3ccccc3o2)c1	25 µM (active)
COCC1CCCCN1C(=O)c1cc(COc2ccc3ncccc3c2)on1 (stereo not given)	7.05 µM (active)
c1ccc(-c2ncc3c(ccc4ccccc43)n2)cc1	8.88 µM (active)

Reference: PubChem BioAssay AID2763 (National Center for Advancing Translational Sciences (NCATS), 2010)
